According to PubChem BioAssay (NCI):
This is part of a sample that, as a whole, favours compounds with a hit. Of some 83,000 tested, about 20% had one in any assay.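 48-hour exposure, single concentration, 96-well plates; percent growth endpoint where 0 means no net growth. Active: below 10.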 Active and inactive are the calls of the source.

test system: NCI-H23 lung; assay: NCI-60 one-dose screen, 48 h (100 = growth as untreated, 0 = no growth, -100 = all killed); settings: 10 µM unless noted

Row | SMILES | growth
1 | N#Cc1c(N)[nH]c(S)c1C#N | 105% (inactive)
2 | NC(=Nc1ccccc1)SCCCCSC(N)=Nc1ccccc1 | 71.2% (inactive)
3 | CN(C)c1cccc2c(S(=O)(=O)N[C@H]3CC[C@H]4[C@@H]5CCc6cc(O)ccc6[C@H]5CC[C@]34C)cccc12 | 40.8% (inactive)
4 | CCCCCCCCCCCCCCCCCc1nccn1CCO | 70.7% (inactive)
5 | COC(=O)CCC1=C(C)/C(=C/c2[nH]c(-c3ccc[nH]3)cc2OC)N=C1C | 8.11% (active)
6 | NC(=O)N/N=C/c1ccc(Br)o1 | 97.7% (inactive)
7 | COc1ccc(OC)c2c1[nH]c(=O)c1c3ccccc3cn21 | -25.8% (active)
8 | O=C1C(=O)c2ccc(Br)cc2-c2cc(Br)ccc21 | 42% (inactive)
9 | O=c1c(O)cccn1CCCNCCCN(CCCn1cccc(O)c1=O)CCCn1cccc(O)c1=O | 97.7% (inactive)
10 | CN(CCOc1ccc(CC2SC(=O)NC2=O)cc1)c1ccccn1 (centres undefined) | 99.7% (inactive)
11 | COc1cccc2c1C(=O)c1c(O)c3c(c(O)c1C2=O)C[C@@](O)(/C(C)=N/NC(=O)c1cccc([N+](=O)[O-])c1)C[C@@H]3OC1CC(N)C(O)C(C)O1 (some centres undefined) | -33.6% (active)
12 | Cc1nnc(Nc2ccc(NC(=O)Nc3ccc(Cl)cc3)cc2)c2ccccc12 | 48.8% (inactive)
13 | O=C(Nc1ccc(Cl)cc1)Nc1ccc(Nc2nncc3ccccc23)cc1 | 12.5% (inactive)
14 | OCc1nnn(-c2ccccc2)c1CO | 112% (inactive)
15 | COc1ccc2c(c1)C(=O)c1c-2c(=O)n(CCCCCCC(=O)NO)c2ccccc12 | -41.9% (active)
16 | O=[N+]([O-])c1ccc(N/N=C\c2ccccc2[N+](=O)[O-])nc1 | 98.2% (inactive)
17 | CN1COc2ccc3ccccc3c2C1 | 88.8% (inactive)
18 | O=C(Nc1cccc2ccccc12)c1cc2c(cc1Br)OCO2 | 88.6% (inactive)
19 | Cc1cc(NC(=O)Nc2cc(Cl)ccc2C)no1 | 88.3% (inactive)

Row | SMILES | growth
20 | O=C1C[C@@H]2/C(=C(O)\C=C\c3ccccc3)C(=O)C=C[C@@H]2O1 | 77% (inactive)
21 | O=C1/C(=C/c2ccc([N+](=O)[O-])o2)Oc2ccc(Cl)cc21 | 21.3% (inactive)
22 | c1ccc(N2CCN(c3nncc4ccccc34)CC2)nc1 | 105% (inactive)
23 | O=C(Nc1ccc(Oc2ccc(NC(=O)Nc3ccc([N+](=O)[O-])cc3)cc2)cc1)Nc1ccc([N+](=O)[O-])cc1 | -17.8% (active)
24 | Cc1cc(C)n(C(=O)c2nn(-c3ccc(Cl)cc3)cc2O)n1 | 9.42% (active)
25 | NC(=O)c1ncn([C@@H]2O[C@H](CO)[C@@H](O)[C@H]2O)n1 | 99.1% (inactive)
26 | CCCCN(CCCC)CCCOC(=O)c1ccc(N)cc1 | 96.1% (inactive)
27 | COc1ccc2c(c1)C(=O)/C(=C/c1ccc([N+](=O)[O-])s1)O2 | 7.22% (active)
28 | CCCCCCCCCCCCCCCCCC1=NC(C)(C)CN1CCO | 38.9% (inactive)
29 | COc1cc([C@@H]2c3cc4c(cc3C(O[C@@H]3O[C@@H]5CO[C@@H](c6cccs6)OC5[C@H](O)[C@H]3O)C3COC(=O)[C@@H]32)OCO4)cc(OC)c1O (some centres undefined) | -32.5% (active)
30 | CC12CCC3C(CCC4CC(=O)/C(=C\O)CC43C)C1CCC(=O)O2 (centres undefined) | 98.8% (inactive)
31 | O=C(Nc1ccc(Cl)cc1Cl)Nc1ccc(-c2cccnc2)cc1N1CCC(CO)CC1 | 29% (inactive)
32 | CCN(CC)CCCCNc1c2ccccc2[n+](C)c2c1[nH]c1ccccc12 | -35.9% (active)
33 | Cc1ccc(NC(=O)Nc2ccc(-c3cccnc3)cc2N2CCC(CO)CC2)cc1 | 4.01% (active)
34 | COc1cc(C2CC(c3ccc(C)cc3)=NN2C(C)=O)ccc1Oc1ccnc2cc(Cl)ccc12 (centres undefined) | 59.9% (inactive)
35 | C[n+]1c2ccccc2c(NC2CCNCC2)c2[nH]c3ccccc3c21 | 3.72% (active)
36 | Clc1ccc([C@@H]2C[C@@H]3Cc4cc(Br)c5ccccc5c4N2O3)c(Cl)c1 | 78.6% (inactive)
37 | C=C(C)[C@@H]1C[C@H](O)Cc2cc(Cl)cc(Cl)c2N1 | 103% (inactive)

test system: NCI-H226 lung; assay: as above; settings: 10 µM unless noted

Row | SMILES | growth
38 | N#Cc1c(N)[nH]c(S)c1C#N | 97.5% (inactive)
39 | NC(=Nc1ccccc1)SCCCCSC(N)=Nc1ccccc1 | 95% (inactive)
40 | CN(C)c1cccc2c(S(=O)(=O)N[C@H]3CC[C@H]4[C@@H]5CCc6cc(O)ccc6[C@H]5CC[C@]34C)cccc12 | 51% (inactive)
41 | CCCCCCCCCCCCCCCCCc1nccn1CCO | 97.3% (inactive)
42 | COC(=O)CCC1=C(C)/C(=C/c2[nH]c(-c3ccc[nH]3)cc2OC)N=C1C | 23.9% (inactive)
43 | NC(=O)N/N=C/c1ccc(Br)o1 | 98.8% (inactive)
44 | COc1ccc(OC)c2c1[nH]c(=O)c1c3ccccc3cn21 | 48.4% (inactive)
45 | O=C1C(=O)c2ccc(Br)cc2-c2cc(Br)ccc21 | 88.6% (inactive)
46 | O=c1c(O)cccn1CCCNCCCN(CCCn1cccc(O)c1=O)CCCn1cccc(O)c1=O | 95% (inactive)
47 | CN(CCOc1ccc(CC2SC(=O)NC2=O)cc1)c1ccccn1 (centres undefined) | 98.9% (inactive)
48 | COc1cccc2c1C(=O)c1c(O)c3c(c(O)c1C2=O)C[C@@](O)(/C(C)=N/NC(=O)c1cccc([N+](=O)[O-])c1)C[C@@H]3OC1CC(N)C(O)C(C)O1 (some centres undefined) | -67.4% (active)
49 | Cc1nnc(Nc2ccc(NC(=O)Nc3ccc(Cl)cc3)cc2)c2ccccc12 | 71.9% (inactive)
50 | O=C(Nc1ccc(Cl)cc1)Nc1ccc(Nc2nncc3ccccc23)cc1 | 33.3% (inactive)
51 | OCc1nnn(-c2ccccc2)c1CO | 114% (inactive)
52 | COc1ccc2c(c1)C(=O)c1c-2c(=O)n(CCCCCCC(=O)NO)c2ccccc12 | 1.93% (active)
53 | O=[N+]([O-])c1ccc(N/N=C\c2ccccc2[N+](=O)[O-])nc1 | 106% (inactive)
54 | CN1COc2ccc3ccccc3c2C1 | 93.7% (inactive)
55 | O=C(Nc1cccc2ccccc12)c1cc2c(cc1Br)OCO2 | 81% (inactive)
56 | Cc1cc(NC(=O)Nc2cc(Cl)ccc2C)no1 | 105% (inactive)

Row | SMILES | growth
57 | O=C1C[C@@H]2/C(=C(O)\C=C\c3ccccc3)C(=O)C=C[C@@H]2O1 | 39.9% (inactive)
58 | O=C1/C(=C/c2ccc([N+](=O)[O-])o2)Oc2ccc(Cl)cc21 | -7.54% (active)
59 | c1ccc(N2CCN(c3nncc4ccccc34)CC2)nc1 | 98.1% (inactive)
60 | O=C(Nc1ccc(Oc2ccc(NC(=O)Nc3ccc([N+](=O)[O-])cc3)cc2)cc1)Nc1ccc([N+](=O)[O-])cc1 | 24.4% (inactive)
61 | Cc1cc(C)n(C(=O)c2nn(-c3ccc(Cl)cc3)cc2O)n1 | 44.9% (inactive)
62 | NC(=O)c1ncn([C@@H]2O[C@H](CO)[C@@H](O)[C@H]2O)n1 | 106% (inactive)
63 | CCCCN(CCCC)CCCOC(=O)c1ccc(N)cc1 | 76.8% (inactive)
64 | COc1ccc2c(c1)C(=O)/C(=C/c1ccc([N+](=O)[O-])s1)O2 | 60% (inactive)
65 | CCCCCCCCCCCCCCCCCC1=NC(C)(C)CN1CCO | 17.6% (inactive)
66 | COc1cc([C@@H]2c3cc4c(cc3C(O[C@@H]3O[C@@H]5CO[C@@H](c6cccs6)OC5[C@H](O)[C@H]3O)C3COC(=O)[C@@H]32)OCO4)cc(OC)c1O (some centres undefined) | -53.9% (active)
67 | CC12CCC3C(CCC4CC(=O)/C(=C\O)CC43C)C1CCC(=O)O2 (centres undefined) | 113% (inactive)
68 | O=C(Nc1ccc(Cl)cc1Cl)Nc1ccc(-c2cccnc2)cc1N1CCC(CO)CC1 | 55.4% (inactive)
69 | CCN(CC)CCCCNc1c2ccccc2[n+](C)c2c1[nH]c1ccccc12 | -11.8% (active)
70 | Cc1ccc(NC(=O)Nc2ccc(-c3cccnc3)cc2N2CCC(CO)CC2)cc1 | 54% (inactive)
71 | COc1cc(C2CC(c3ccc(C)cc3)=NN2C(C)=O)ccc1Oc1ccnc2cc(Cl)ccc12 (centres undefined) | 45.4% (inactive)
72 | C[n+]1c2ccccc2c(NC2CCNCC2)c2[nH]c3ccccc3c21 | 6.63% (active)
73 | Clc1ccc([C@@H]2C[C@@H]3Cc4cc(Br)c5ccccc5c4N2O3)c(Cl)c1 | 95.7% (inactive)
74 | C=C(C)[C@@H]1C[C@H](O)Cc2cc(Cl)cc(Cl)c2N1 | 100% (inactive)
